# Assay outcomes from PubChem.
# HT1080-NT tox: kills 2HG-producing HT-1080-NT fibrosarcoma cells | HT-1080-NT fibrosarcoma viability, CellTiter-Glo ATP luminescence, 48 h | Potency, µM (series often up to 46.1 µM), inactives show top-dose activity, negative = less viability, most hits filed as cytotoxic | AID 686970 | 360,000 tested, 1.6% active;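 also: NT is the 2HG producing partner of a matched IDH1 knockdown line; potency is read from the fitted curve at half-maximal effect; 0% = DMSO-treated cells and -100% = media-only wells without cells; nearly all actives have a fitted effect of over 55% in size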
#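 750 cells/well, RPMI + 5% FBS; 2 h settle, compound pin-transfer, 48 h at 37 degrees C. CellTiter-Glo 10 min RT, luminescence. Normalized to DMSO and media-only wells.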
# ELG1 repair inh: blocks ELG1-dependent DNA repair in HEK293T cells. HEK293T ELG1-luciferase reporter, luminescence, 16 h; DNA damage induced by 5-fluorouridine. AID 504467. 330,000 tested, 2.3% active. Potency, µM (highest dose often 46.1 µM), without a hit: top-dose activity change, negative = inhibition, usual class: inhibitors; also: potency is read from the fitted curve at half-maximal effect; nearly all actives have a fitted effect of over 55% in size
#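 Luminescence from the luciferase reporter, measured 30 min after ONE-Glo reagent at room temperature, was the read-out. Beforehand, 2,000 cells per well were exposed for 16 hr at 37 °C to 5-fluorouridine together with compound or vehicle.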
# IL-1B inflam inh: inflammasome signaling inhibition, IL-1 beta readout. THP-1 LPS/ATP IL-1B secretion, AlphaLISA, 16 h; hits give low values. activity change, % at 57.5 µM. 360,000 tested, 4.7% active. AID 743279; in the data active = activity change below about -50%; inconclusive = mostly about -30% to -49%
#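 THP-1 cells pretreated 1 hr with compounds (up to 57.5 uM final), then stimulated with LPS (250 ng/mL final) plus ATP (1.25 mM final); secreted IL-1B measured by AlphaLISA after 16 hr, decreased signal indicating inhibition.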
# DT40 TDP1 CPT: growth inhibition of DT40 Tdp1-/-;hTDP1 cells with camptothecin (screen for TDP1 inhibitors); Potency, µM (titrated, usually from 46.2 µM), without a hit: top-dose activity change, negative = growth inhibition, most hits filed as inhibitors; chicken DT40 Tdp1-/-;hTDP1 cells + 20 nM CPT, ATP luminescence, 48 h; 420,000 tested, 12% active; AID 686979; also: potency is read from the fitted curve at half-maximal effect; nearly all actives have a fitted effect of over 55% in size
#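 Cell growth measured by CellTiter-Glo luminescence after a minimum 48 h, 37 C compound exposure with 20 nM CPT in Tdp1-knockout DT40 cells stably expressing hTDP1, seeded 400/well; qHTS titration format.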
# HT1080 IDH1KD tx: HT-1080 IDH1 knockdown cell toxicity (counter line). HT-1080 IDH1 knockdown viability, ATP luminescence, 48 h. Potency, µM (doses to about 46.1 µM), without a hit: at the highest dose activity, negative = toxicity, most hits filed as cytotoxic. 360,000 tested, 2% active;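 also: potency is read from the fitted curve at half-maximal effect; 0% = DMSO wells and -100% = cell-free medium wells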
#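 Luminescent ATP read-out (CellTiter-Glo, 10 min at room temperature) after 48 h compound exposure at 37 °C gave viability of IDH1-knockdown HT-1080 cells. Activity was normalised to DMSO and cell-free wells, then fitted as concentration-response curves.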
# DT40 TDP1 no CPT: qHTS for Inhibitors of human tyrosyl-DNA phosphodiesterase 1 (TDP1): qHTS in cells in absence of CPT. DT40 Tdp1-/- hTDP1 cells, no CPT, ATP luminescence, 48 h. Potency, µM (titrated, usually from 46.2 µM), inactives show at the highest dose activity change, negative = growth inhibition, usual class: inhibitors. 420,000 tested, 15% active. AID 686978, 2013; also: potency is read from the fitted curve at half-maximal effect; nearly all actives have a fitted effect of over 55% in size
#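 Growth kinetics read by CellTiter-Glo luminescence after ≥48 hr at 37 °C. Cells: DT40 Tdp1-/- stably carrying human TDP1, 400 per well, compound exposure in the absence of CPT (DMSO vehicle).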
# Starred values were filed as active, the others as inactive; i = inactive; u = inconclusive; x = no result given; [ ] = remark or other dose. Most compounds without a hit are left out; they make up all but 19% or so of the library. Unless noted, calls follow the shape of the dose curve; as a rule, active = well fitted curve in the direction sought with a large enough effect; inconclusive = small, poorly fitted or top-dose-only effect, or another doubt; inactive = no such curve, though single readings can be large; an effect the other way counts as inactive or inconclusive. Unless noted, % is scaled to controls: 0 for no effect and ±100 for the full control effect.
SMILES,HT1080-NT tox,ELG1 repair inh,IL-1B inflam inh,DT40 TDP1 CPT,HT1080 IDH1KD tx,DT40 TDP1 no CPT
O=C(O)c1ccc(NC(=O)c2cccc(S(=O)(=O)Nc3ccc(C(=O)O)cc3)c2)cc1,6%,4%,-10,8%,5%,-1%
CC(=O)OC[C@H]1O[C@@](COC(C)=O)(O[C@H]2O[C@H](COC(C)=O)[C@@H](OC(C)=O)[C@H](OC(C)=O)[C@H]2OC(C)=O)[C@@H](OC(C)=O)[C@@H]1OC(C)=O,x,x,x,4%,x,-6%
CC(/C=C/c1ccccc1)=N/O,10%,0%,-19,4%,5%,0%
CCc1sc(C(=O)Nc2ccccc2N2CCOCC2)cc1C,11%,-10%,-13,23µM*,16%,u
O=C(N/N=C/c1ccco1)c1ccccc1OCc1ccc(Br)cc1,-13%,u,-5,21µM*,-22%,23µM*
O=C(O)CC/C(=N/NC(=O)CNC(=O)c1ccc2c(c1)OCCO2)c1ccccc1,1%,14%,25,0%,0%,-1%
CCN(C(=O)COC(=O)C1CCN(S(=O)(=O)c2cccs2)CC1)c1ccccc1,18%,-4%,17,-3%,16%,-2%
Cc1ccc(N(CC(=O)Nc2ccc(F)cc2F)S(=O)(=O)c2cccs2)cc1,x,x,x,-22%,x,u
CSc1ccc(S(=O)(=O)N2CCC(C(=O)Nc3ccccc3C(F)(F)F)CC2)cc1,0%,-5%,-4,11%,-5%,-17%
COCCCNC(=S)Nc1ccc2nc3n(c(=O)c2c1)CCCCC3,1%,14%,32,-13%,-1%,-2%
Cn1c(NCc2ccc3occc3c2)nc2cc(-c3ccc(F)cc3)sc2c1=O,14%,x,12,-24%,-29%,-12%
CCOC(=O)C1CSC2(CCC(c3ccccc3)CC2)N1 (stereo not drawn),13%,12%,14,21%,6%,3%
CCN1C(=O)/C(=C\C=C2/C=CC=CN2CC)SC1=S,-19%,u,u,u,-18%,29µM*
CCOC(=O)c1cc2c(ccn2C)n1CC(=O)Nc1ccc(F)cc1,1%,-10%,-25,23µM*,3%,-21%
CC1CCN(c2c(NCc3ccc(C(=O)N4c5ccccc5CC4C)cc3)c(=O)c2=O)CC1 (stereo not drawn),-12%,u,-1,18µM*,-3%,23µM*
CC(=O)c1cccc(NC(=O)CSc2nc(N3CCCCC3)nc(N3CCCCC3)n2)c1,-4%,u,19,-1%,27%,26µM*
CCC(=O)N1CCc2cc(Br)cc(S(=O)(=O)N3CCN(c4ccccc4OC)CC3)c21,x,x,x,u,x,23µM*
CCCCOC(=O)C1=C(C)NC(=O)NC1c1cccc([N+](=O)[O-])c1 (stereo not drawn),-1%,6.5µM*,-15,u,-8%,-21%
Cc1ccc(C(=O)NC(=S)N2CCN(c3cc(C)ccc3C)CC2)cc1,-10%,u,-5,u,-16%,u
COc1ccc(C)cc1N(C(=O)c1ccco1)C(C(=O)NC1CCCC1)c1ccc(N2CCOCC2)cc1 (stereo not drawn),-3%,-9%,-58*,-13%,-1%,9.2µM*
Fc1ccccc1N1CCN(c2nccn3nc(-c4ccc(Br)cc4)cc23)CC1,x,x,x,-1%,x,12%
COc1cc(NC(=O)CSc2nc(=O)n(CCCN3CCOCC3)c3c2CCC3)cc(OC)c1,3%,-12%,-8,u,-8%,-18%
CC1=NN(C(=O)c2csc(C(C)C)c2)C(O)(C(F)(F)F)C1 (stereo not drawn),1%,6%,12,0.73µM*,4%,1µM*
CC(O)(CS(=O)(=O)Cc1ccc(Cl)cc1)C(=O)Nc1cccc(C(F)(F)F)c1 (stereo not drawn),u,1%,5,-29%,13µM*,u
CC(=O)Nc1cccc(Oc2nc(NC(C)C)nc3cc(-c4ccccc4)sc23)c1,u,x,-63*,u,u,u
SMILES,HT1080-NT tox,ELG1 repair inh,IL-1B inflam inh,DT40 TDP1 CPT,HT1080 IDH1KD tx,DT40 TDP1 no CPT
COc1ccccc1CCNC(=O)c1cccc(S(=O)(=O)NCc2ccccc2)c1,-9%,-25%,5,u,-4%,u
CCCCCCCCS(=O)c1sc2nc(C)cc(C)c2c1N (stereo not drawn),-4%,u,4,u,-16%,u
Cc1cccc(C2c3[nH]c4ccccc4c3CCN2Cc2cccn2-c2ncccn2)c1 (stereo not drawn),u,u,-87*,u,u,23µM*
CC(C)N(C(=O)c1ccccc1-c1ccccc1)C(C)C,-1%,-18%,-14,u,-20%,18µM*
Cc1ccc(NC(=O)CCC(=O)N/N=C/c2ccc(O)cc2O)cc1,u,18µM*,175,15µM*,u,16µM*
CC(C)C[C@@H](NC(=O)C1CCC(CNC(=O)[C@@H]2CCCN2C(=O)OC(C)(C)C)CC1)C(=O)O (stereo partly drawn),5%,5%,0,13%,18%,-6%
Cc1cc(C(=O)NNC(=O)c2ccc(Cl)cc2Cl)c(C)o1,1%,u,-13,-12%,0%,-9%
O=C(C[n+]1ccc(/C=N/O)cc1)N1CCCCC1,11%,-1%,30,-1%,16%,-2%
COc1ccc(NC(=O)Cc2nnc(SCC(=O)Nc3ccccc3)n2C)cc1,6%,7%,17,10%,10%,-1%
CC1CCN(C(=O)Cn2c(=O)n(Cc3ccc4c(c3)OCO4)c(=O)c3ccccc32)CC1,-7%,0%,-29,u,-11%,u
N#CCC(=O)Nc1ccc(C(=O)OCC(=O)c2ccc3c(c2)OCCO3)cc1,17%,u,17,u,10%,18µM*
O=C(Cn1nc(-c2ccccc2)c2ccccc2c1=O)Nc1ccc(F)cc1,-19%,3%,-9,-22%,-19%,u
Cc1c(Cl)cccc1NS(=O)(=O)c1ccc2c(c1)C1C=CCC1C(c1ccc(C(=O)O)cc1)N2 (stereo not drawn),-2%,9%,-21,-6%,-16%,0%
COc1ccc(Cl)cc1S(=O)(=O)n1cnc2ccccc21,-6%,-3%,7,23µM*,-8%,u
CCCn1c(NCc2ccc3c(c2)OCO3)nc2ccccc21,u,u,u,u,-16%,u
O=c1c2ccccc2nc(SCc2cccc(F)c2)n1-c1cccc(S(=O)(=O)N2CCCC2)c1,3%,-27%,0,12µM*,8%,18µM*
COCc1c(C(=O)NC2CCCC2)cnn1-c1nccc(-c2cc(C)sc2C)n1,x,x,x,-12%[9.04 µM],x,u
